From PubChem
Luc counter: counter-screen: inhibitors of Kinase-Glo firefly luciferase; Q27757; Kinase-Glo luciferase, ATP luminescence, 8 min; Potency, µM (series often up to 38.3 µM), usual class: inhibitors; actives 0.28% (n = 200,000); AID 1379; note: nearly all actives have a fitted effect of over 60% in size
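Compound is pinned into ATP-containing buffer (10 uM ATP, imidazole pH 7.2, 7 mM MgCl2). Kinase-Glo luciferase reagent is then added. Light output is recorded following an 8-min room-temperature incubation.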
ELG1 genotoxic: inducers of genotoxicity in HEK293T ELG1-luciferase cells. HEK293T ELG1-luciferase reporter, luminescence, 16 h. Potency, µM (top dose mostly 46 µM), hits mostly activators. actives 1.3% (n = 330,000). AID 504466; note: nearly all actives have a fitted effect of over 60% in size
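HEK293T cells expressing luciferase-tagged ELG1 were exposed to compound or DMSO vehicle for 16 hr at 37 °C and 5% CO2. Luciferase activity was then measured with ONE-Glo after 30 min at room temperature.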
SMN2 splice enh: increases expression of the SMN2 splice variant; HEK293 SMN2-luciferase splicing reporter, luminescence, 30-36 h; AID 1458; Potency, µM (series often up to 46.1 µM), hits mostly activators; actives 2.8% (n = 210,000); note: nearly all actives have a fitted effect of over 55% in size
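HEK293 cells carry an SMN2 minigene-luciferase reporter in which exon 7 inclusion puts luciferase in frame. Cells were seeded at 2000 cells/well, attached for 10-12 hours, then exposed to compounds for 30-36 hours at 37C before ONE-Glo luminescence.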
NPC1 promoter act: activates the NPC1 promoter. actives 2.4% (n = 320,000). Huh7 NPC1 promoter luciferase reporter, 24 h. Potency, µM (titrated, usually from 9.22 µM), hits mostly activators; note: nearly all actives have a fitted effect of over 60% in size
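Compounds in DMSO were transferred onto Huh7 NPC1-luciferase reporter cells pre-incubated 2 h; after 24 h at 37 °C, Amplite reagent was dispensed and luminescence recorded 10 min later.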
FLuc counter: firefly luciferase modulation, counter-screen for miR-21 project; actives 6.9% (n = 360,000); P08659; AID 588342; purified FLuc, Km substrates, luminescence inhibition; Potency, µM (series often up to 57.5 µM), hits mostly inhibitors; note: nearly all actives have a fitted effect of over 55% in size
Target sequence (P08659 whole entry, looked up): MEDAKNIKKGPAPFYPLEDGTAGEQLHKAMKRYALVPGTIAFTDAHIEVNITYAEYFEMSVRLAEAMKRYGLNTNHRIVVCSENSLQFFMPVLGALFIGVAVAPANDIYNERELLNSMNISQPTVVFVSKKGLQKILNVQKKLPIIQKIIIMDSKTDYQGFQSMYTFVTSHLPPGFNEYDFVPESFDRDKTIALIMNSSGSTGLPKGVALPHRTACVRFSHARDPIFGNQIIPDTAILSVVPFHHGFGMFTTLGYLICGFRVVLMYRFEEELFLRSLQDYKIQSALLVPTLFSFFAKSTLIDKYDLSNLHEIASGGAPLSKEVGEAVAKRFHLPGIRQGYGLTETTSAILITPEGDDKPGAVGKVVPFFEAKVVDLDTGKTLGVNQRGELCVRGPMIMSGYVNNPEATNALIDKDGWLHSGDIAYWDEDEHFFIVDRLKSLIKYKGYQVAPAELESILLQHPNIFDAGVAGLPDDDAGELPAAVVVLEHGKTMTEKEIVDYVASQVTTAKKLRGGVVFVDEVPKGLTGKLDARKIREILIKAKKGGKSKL
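Biochemical qHTS of compounds, final roughly 60 µM downward over six points, against 10 nM purified firefly luciferase using Km concentrations of substrates (10 uM D-luciferin, 10 uM ATP) in Tris acetate pH 7.5 buffer; luminescence output.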
Rab9 prom act: Rab9 promoter activation; Huh7 Rab9 promoter-luciferase reporter, luminescence, 24 h; Potency, µM (doses to about 9.22 µM), actives largely listed as activators; actives 2.8% (n = 320,000); note: nearly all actives have a fitted effect of over 60% in size
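Huh7 cells stably carrying Rab9 promoter–luciferase reporter, plated 1500 cells/well, compound added after 2 h and incubated 24 h at 37 °C; luciferase luminescence then read after 10 min with detection reagent.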
Numbers stand for hits; 0 = inactive; ? = inconclusive; - = not tested or not shown; [ ] = remark or other dose. Compounds with a hit are over-represented: about 7.5% of the library has one in this group of screens. Calls come from the whole dose curve; as a rule, active = well fitted curve in the direction sought with a large enough effect; inconclusive = small, poorly fitted or top-dose-only effect, or another doubt; inactive = no such curve, though single readings can be large; an effect the other way counts as inactive or inconclusive.

SMILES	Luc counter	ELG1 genotoxic	SMN2 splice enh	NPC1 promoter act	FLuc counter	Rab9 prom act
CCN(c1ccc(C)cc1)S(=O)(=O)c1nnc(NC(=O)c2cccs2)s1	-	-	-	-	13.5µM	-
Cc1ccc2nc(-c3ccc4c(c3)NC(=O)CO4)cn2c1	-	?	-	1.6µM	0.85µM	1.1µM
C[C@H]1COC(=O)[C@H](Cc2ccc(F)cc2)C/C=C\C[C@@H](CC(=O)N(CCO)Cc2ccccc2)C(=O)N1	-	0	-	-	-	-
COc1cccc(-c2nc(CCl)cs2)c1OC	0	0	0	0	17µM	0
O=c1[nH]c(COc2ccc(Cl)cc2Cl)nc2ccccc12	-	9.2µM	-	2.5µM	1.7µM	2.2µM
CCOC(=O)c1sc(NC(=O)c2ccc(S(=O)(=O)N(C)C)cc2)cc1C	0	0	0	0	0	0
COC(=O)[C@]1(Cc2ccccc2)N[C@H](c2ccc(-c3ccc(F)cc3)cc2)[C@@H]2C(=O)N(C)C(=O)[C@@H]21	-	0	-	0	0	0
Brc1ccc(N=Nc2ccc3ccccc3n2)cc1	-	?	-	?	0.021µM	?
COC(=O)C(C)Oc1ccc2c(c1)O/C(=C\c1ccco1)C2=O (configuration not stated)	-	0	-	0	3.01µM	0
COC(=O)CS(=O)(=O)c1nc2ccccc2nc1N1CCCCC1	-	-	0	-	0	-
O=C(COC(=O)CCSc1ccccc1)NCc1ccc(F)cc1	0	0	0	0	0	0
COc1ccc(Cl)cc1NC(=O)N1CCN(S(=O)(=O)c2ccc3c(ccn3C)c2)CC1	-	-	-	-	0	-
O=C(N/N=C/c1c[nH]c2ccccc12)c1cccs1	-	23µM	-	?	9.5µM	?
CCOC(=O)CSc1nc2ccccc2c(=O)n1NC(=O)c1ccccc1	0	?	15.8µM	?	?	3.55µM
CN(C(=O)c1ccncc1)c1nnc(-c2cccnc2)s1	0	?	-	0	0	0
Cc1c(CC(=O)NCCCCCC(=O)O)c(=O)oc2c(C)c3oc4c(c3cc12)CCCC4	-	0	-	0	?	0
COc1cccc(CNC(=O)c2cccc(NC(=O)C3=C(C)OCCS3)c2)c1	-	0	-	0	?	0
CN(C(=O)c1ccco1)c1nc2c(s1)CCCC2	0	?	14µM	0.71µM	2.4µM	0.89µM
Cc1ccccc1CN1CCN(CC2CC2)CC1CCO (configuration not stated)	-	0	-	0	0	0
Cc1ccnc(NC(=O)/C=C/c2ccccc2[N+](=O)[O-])c1	0	2.6µM	2.8µM	2µM	3.4µM	0.56µM
CCN(c1ncnc2c1cnn2-c1cccc(Cl)c1)C1CCCCC1	-	-	-	-	3.79µM	-
CCOC(=O)c1cnc2c(-c3ccc(Cl)cc3)cnn2c1C	0	2.6µM	11µM	1.8µM	0.6µM	0.89µM
CCCc1ccc(OCC(O)CN2CCN(c3ccccn3)CC2)cc1 (configuration not stated)	-	0	-	0	0	0
COc1ccc(-n2cc(CNCc3cnc4ccccn34)c(-c3cccc(F)c3)n2)cc1	-	0	-	0	8.5µM	0
O=C1N/C(=N\N=C\c2cccnc2)SC1Cc1ccc(SC(F)F)cc1 (configuration not stated)	0	0	0	0	10.7µM	0
SMILES	Luc counter	ELG1 genotoxic	SMN2 splice enh	NPC1 promoter act	FLuc counter	Rab9 prom act
C/C(=C\C(=O)c1ccc(Br)cc1)Nc1ccc(Cl)cc1	0	?	-	0	26.9µM	0
COC(=O)c1ccc(C(=O)NC(=S)Nc2nc3c(s2)CCCC3)cc1	0	0	?	3.98µM	15.1µM	?
COc1ccc(O)c(/C=C(\C#N)C(=O)Nc2ccccn2)c1	-	0	-	0	2.39µM	0
CC(=O)Nc1cccc(NC(=O)Cc2nc(-c3ccccc3)sc2-c2ccc(C)cc2)c1	0	0	0	0	21µM	0
COc1ccc(OC)c(NC(=O)Nc2nnc(N3CCCCC3C)s2)c1 (configuration not stated)	-	0	-	0	19µM	0
O=C(c1ccc2nc(N3CCOCC3)sc2c1)N1CCCC1	0	0	0	0	0	0
CNc1cc([N+](=O)[O-])ccc1N/C=C/C(=O)c1ccc2c(c1)OCO2	0	0	0	0	0	0
CC(=O)CSc1cc(C)nc2c(-c3ccccc3)c(C)nn12	-	0	-	0	0	0
Cc1cccc(NC(=O)N2CCCCCC2)c1	-	?	-	0	?	?
O=C(C#Cc1ccccc1)Nc1ccc(F)cc1	-	0	-	0	12µM	0
O=C(CSc1nnc(NC(=O)c2cccc(F)c2)s1)NC1CC1	-	0	-	0	15µM	0
O=C(Nc1nc2c(s1)CN(Cc1ccccc1)CC2)C1CCCC1	0	0	0	0	0	?
CCn1cnc2cc(NCc3cccs3)ccc21	0	?	?	?	?	0
Cc1ccc(C2=CSC3=NNC4(CCCCC4)NN23)cc1	0	0	0	0	11µM	4.5µM
CC(C)(C)c1ccc(S(=O)(=O)NCC(=O)Nc2ccc(-c3nc4ccccc4s3)cc2)cc1	0	?	11µM	0	?	0
CC1CCC(NC(=O)CCN2C(=O)C3C4C=CC(C4)C3C2=O)CC1 (configuration not stated)	-	0	-	0	0	0
Cc1ccc(-c2cc(-c3nnc(SCC(=O)NC(C)C(C)C)n3N)c3ccccc3n2)cc1 (configuration not stated)	0	0	0	0	8.5µM	0
O=C(O)c1cccc(S(=O)(=O)Nc2cccc3ccccc23)c1	-	0	-	0	24µM	0
O=C(Nc1ccccc1Cl)c1ccc2nccnc2c1	-	0	-	3.16µM	10.7µM	2.51µM
CC(=O)Nc1ccccc1OCC(=O)c1ccc2c(c1)OCO2	-	?	-	3.5µM	0	3.2µM
N/C(=N\OC(=O)c1ccc(Cl)cc1Cl)c1ccccn1	11.2µM	0.259µM	-	0.316µM	0.0953µM	0.112µM
O=C(NCCN1CCCCC1)c1cc(Cl)ccc1Cl	-	0	-	0	0	0
CC(=O)c1ccc(OC(C)C(=O)NCC2(N3CCOCC3)CCCCC2)cc1 (configuration not stated)	-	0	-	-	-	-
CCc1ccc(NC(=O)C2C3C=CC(C4CC34)C2C(=O)O)cc1 (configuration not stated)	0	0	?	0	2.1µM	0
O=C(N/N=C/c1cccc2ccccc12)c1cccc(F)c1	-	0	-	0	21.3µM	0
SMILES	Luc counter	ELG1 genotoxic	SMN2 splice enh	NPC1 promoter act	FLuc counter	Rab9 prom act
CCCCN(C)C(=O)Cn1cnc2sc(C)c(S(=O)(=O)N3CCC(C)CC3)c2c1=O	-	-	0	-	0	-
CC(=O)c1ccc(NC(=O)c2ccc3nc(-c4ccco4)c(-c4ccco4)nc3c2)cc1	0	0	0	0	12µM	0
COc1cc(/C=N/NC(=O)c2nc(C)cc(C)n2)ccc1O	0	0	?	0	?	0
O=C(N/N=C/c1cccnc1)c1cccc(NC(=O)c2ccc(Cl)cc2)c1	-	0	-	0	0	0
CCCSc1ncc(Cl)c(C(=O)Nc2nc3ccc(C)cc3s2)n1	-	-	0	-	0	-
Cc1cc(C(=O)O)c(C)n1-c1ccccc1	0	0	0	0	0	0
C=CCc1c(C)nc(-c2ccccc2)nc1N/N=C(\C)c1ccc(N)cc1	0	0	0	0	12µM	0
Cc1ccc(Nc2nc(N)nc(CSc3ncccn3)n2)cc1	0	?	13µM	2.2µM	12µM	2µM
CCOc1ccc(CNS(=O)(=O)c2ccc(-c3coc(C)n3)cc2)cc1OC	-	-	-	-	0	-
COc1ccccc1-c1ccc(/C=C2/C=C(C)OC2=O)o1	0	0	0	0	?	0
